Where “and” joins values, the source holds several entries; their conditions need not be identical. Identical values can stand only once. Screen size: about 5,500 compounds; about 2,000 (36%) were called active. Not shown: some 18% with an inconclusive outcome. Rule as the data show it: active = normalized growth mostly below about 0.91 (no sharp cut-off); inconclusive = no clear call, values can overlap the other calls; inactive = mostly above about 0.92. Some of the results follow.
Test: chemical genetic growth profiling, strain panel (AID 1159580);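 also: tested at 20 µM; growth read once vehicle control cultures reached saturation at 30 °C; 1 = growth at the plate median or of vehicle wells; lower values mean less growth of the strain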
Conditions: S. cerevisiae deletion strains, growth OD

Measured: normalized growth

C#C[C@]1(O)CCC2C3CCC4=CC(=O)CC[C@@H]4C3CC[C@@]21CC (some centres undefined)
inactive: locus YAL021C, strain ccr4, active compounds read low 0.986 | locus YAL026C, strain drs2, active compounds read low 0.972 | locus YAL030W, strain snc1, active compounds read low 1 | locus YBL061C, strain skt5, active compounds read low 0.987 | locus YBR009C, strain hhf1, active compounds read low 0.985 | locus YBR021W, strain FUR4, active compounds read low 1 | locus YBR023C, strain chs3, active compounds read low 0.983 | locus YBR171W, strain sec66, active compounds read low 0.992 | locus YBR229C, strain ROT2, active compounds read low 0.984 | locus YBR231C, strain swc5, active compounds read low 1.01 | locus YBR279W, strain paf1, active compounds read low 0.998 | locus YCL011C, strain gbp2, active compounds read low 1 | locus YCL016C, strain dcc1, active compounds read low 0.988 | locus YCL029C, strain bik1, active compounds read low 0.981 | locus YCL061C, strain MRC1, active compounds read low 0.991 | locus YCL069W, strain vba3, active compounds read low 0.995 | locus YCR088W, strain abp1, active compounds read low 0.999 | locus YDL005C, strain med2, active compounds read low 0.987 | locus YDL035C, strain GPR1, active compounds read low 0.979 | locus YDL040C, strain nat1, active compounds read low 0.99 | locus YDL074C, strain BRE1, active compounds read low 1.04 | locus YDL101C, strain DUN1, active compounds read low 0.987 | locus YDL134C, strain PPH21, active compounds read low 0.974 | locus YDL185W, strain tfp1, active compounds read low 0.982 | locus YDL192W, strain arf1, active compounds read low 0.986 | locus YDR001C, strain nth1, active compounds read low 1 | locus YDR069C, strain doa4, active compounds read low 0.979 | locus YDR101C, strain arx1, active compounds read low 0.988 | locus YDR150W, strain NUM1, active compounds read low 1.01 | locus YDR159W, strain sac3, active compounds read low 0.978 | locus YDR162C, strain NBP2, active compounds read low 0.997 | locus YDR195W, strain ref2 1.05 | locus YDR297W, strain sur2, active compounds read low 0.993 | locus YDR318W, strain mcm21, active compounds read low 0.976 | locus YDR334W, strain swr1, active compounds read low 1.01 | locus YDR335W, strain msn5, active compounds read low 1 | locus YDR388W, active compounds read low 0.992 | locus YDR392W, strain spt3, active compounds read low 0.828 | locus YDR502C, strain sam2, active compounds read low 0.984 | locus YEL003W, strain gim4, active compounds read low 0.967 | locus YEL037C, strain rad23, active compounds read low 0.983 | locus YEL061C, strain CIN8 (second series), active compounds read low 1 | locus YEL061C, strain CIN8, active compounds read low 1.01 | locus YER015W, strain faa2, active compounds read low 1.01 | locus YER016W, strain bim1, active compounds read low 0.993 | locus YER110C, active compounds read low 0.999 | locus YER111C, strain swi4, active compounds read low 0.997 | locus YER155C, strain BEM2 (second series), active compounds read low 0.997 | locus YER155C, strain BEM2, active compounds read low 0.99 | locus YER167W, strain BCK2, active compounds read low 0.991 | locus YFR010W, strain ubp6, active compounds read low 0.991 | locus YGL078C, strain dbp3, active compounds read low 0.989 | locus YGL086W, strain mad1, active compounds read low 1 | locus YGL167C, strain pmr1, active compounds read low 0.995 | locus YGL173C, strain kem1, active compounds read low 0.979 | locus YGL227W, strain vid30, active compounds read low 1.01 | locus YGL240W, strain doc1, active compounds read low 0.991 | locus YGL248W, strain PDE1, active compounds read low 0.993 | locus YGL253W, strain hxk2, active compounds read low 0.995 | locus YGR135W, strain pre9, active compounds read low 0.975 | locus YGR229C, strain SMI1, active compounds read low 1.01 | locus YGR252W, strain gcn5, active compounds read low 1.06 | locus YHR013C, strain ard1, active compounds read low 1.01 | locus YHR027C, strain rpn1, active compounds read low 1.01 | locus YHR030C, strain SLT2, active compounds read low 0.995 and 0.955 | locus YHR079C, strain IRE1 (second series), active compounds read low 0.979 | locus YHR079C, strain IRE1, active compounds read low 0.955 | locus YHR094C, strain hxt1, active compounds read low 1 | locus YHR129C, strain ARP1, active compounds read low 0.996 | locus YHR142W, strain chs7, active compounds read low 0.997 | locus YHR200W, strain rpn10, active compounds read low 0.984 | locus YIL066C, strain RNR3, active compounds read low 0.995 | locus YIL073C, strain SPO22, active compounds read low 0.944 | locus YIL125W, strain kgd1, active compounds read low 0.998 | locus YIR030C, strain dcg1, active compounds read low 0.982 | locus YJL092W, strain hpr5, active compounds read low 0.998 | locus YJL095W, strain BCK1 (second series), active compounds read low 1.01 | locus YJL095W, strain BCK1, active compounds read low 0.988 and 0.951 | locus YJL115W, strain asf1, active compounds read low 1 | locus YJL129C, strain trk1, active compounds read low 0.986 | locus YJL134W, strain LCB3, active compounds read low 0.995 | locus YJL154C, strain vps35, active compounds read low 0.993 | locus YJL164C, strain tpk1, active compounds read low 0.988 | locus YJL166W, strain qcr8, active compounds read low 0.991 | locus YJL168C, strain set2, active compounds read low 0.99 | locus YJL187C, strain SWE1 (second series), active compounds read low 0.988 | locus YJL187C, strain SWE1, active compounds read low 0.997 | locus YJR043C, strain POL32, active compounds read low 1.01
active: locus YDR137W, strain rgp1, active compounds read low 0.82
